Source: PubChem BioAssay (National Center for Advancing Translational Sciences (NCATS))
YjeE inh = qHTS Assay for Inhibitors of YjeE | Potency, µM | purified YjeE enzyme, qHTS inhibition assay | AID 605, 2007 | actives 0.05% (n = 71,000) | tRNA threonylcarbamoyladenosine biosynthesis protein TsaE (Escherichia coli (strain …
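Purified YjeE (10 uM) with BODIPY Texas Red-labeled ADP probe (2 uM); compounds pin-transferred, 15 min at room temperature. Binding inhibition read as decreased fluorescence polarization; ADP titration as control.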
DNA Pol III inh = qHTS Assay for Inhibitors of DNA Polymerase III Holoenzyme System; reconstituted DNA polymerase III holoenzyme replication, biochemical; Potency, µM (highest dose often 57.1 µM); actives 0.25% (n = 71,000)
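Reconstituted *E. coli* holoenzyme (0.35 nM Pol III, 1 nM beta, 154 nM SSB, 2 nM primase) was preincubated with compound for 15 min at RT. Synthesis on 1.4 nM ssM13Gori ran 35 min, then was stopped with PicoGreen/EDTA and read as dsDNA fluorescence.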
Tau filament bind = qHTS Assay for Tau Filament Binding. Microtubule-associated protein tau (Homo sapiens), P10636. recombinant tau filaments, thioflavin S fluorescence, 15 h; filaments grown with octadecylsulfate alongside compound. Potency, µM (doses to about 57.1 µM). actives 2% (n = 71,000). AID 596, 2007;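 further: actives lower thioflavin S fluorescence by blocking filaments or displacing dye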
Target sequence (P10636 whole entry, looked up): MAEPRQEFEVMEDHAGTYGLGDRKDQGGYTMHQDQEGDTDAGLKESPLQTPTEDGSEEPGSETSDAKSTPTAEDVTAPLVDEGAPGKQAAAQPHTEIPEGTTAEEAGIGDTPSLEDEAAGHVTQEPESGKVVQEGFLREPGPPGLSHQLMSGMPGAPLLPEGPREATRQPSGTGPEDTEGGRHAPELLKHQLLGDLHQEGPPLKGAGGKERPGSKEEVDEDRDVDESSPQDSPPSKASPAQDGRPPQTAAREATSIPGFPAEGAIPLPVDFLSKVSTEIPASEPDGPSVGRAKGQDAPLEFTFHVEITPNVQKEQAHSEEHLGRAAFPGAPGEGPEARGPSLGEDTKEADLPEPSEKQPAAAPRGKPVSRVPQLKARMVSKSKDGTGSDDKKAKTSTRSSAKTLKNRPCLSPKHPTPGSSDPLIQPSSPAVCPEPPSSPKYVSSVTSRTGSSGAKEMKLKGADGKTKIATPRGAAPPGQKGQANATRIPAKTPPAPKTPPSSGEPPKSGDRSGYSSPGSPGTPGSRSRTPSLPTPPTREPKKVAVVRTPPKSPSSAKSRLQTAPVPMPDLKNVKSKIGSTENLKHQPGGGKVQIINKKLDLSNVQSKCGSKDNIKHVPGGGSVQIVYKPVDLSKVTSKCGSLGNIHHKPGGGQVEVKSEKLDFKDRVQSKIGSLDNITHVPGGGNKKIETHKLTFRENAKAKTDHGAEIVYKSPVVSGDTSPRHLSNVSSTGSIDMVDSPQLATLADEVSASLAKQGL
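Tau 2 uM in ThS buffer dispensed; compound added; 60 uM ODS added (finals 1 uM tau, 30 uM ODS); 15 h 37 C; fluor ex450/em510.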
BRCT PPI red = qHTS Assay for Inhibitors of BRCT-Phosphoprotein Interaction (Red Fluorophore). actives 0.03% (n = 75,000). Potency, µM (series often up to 76.9 µM), actives largely listed as inhibitors. AID 892, 2007. Breast cancer type 1 susceptibility protein (Homo sapiens), P38398. BRCT-phosphopeptide binding, red fluorescence polarization
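Rhodamine-labelled pBACH1 10-mer (100 nM) bound to BRCT domain (100 nM) at pH 7.3; compounds incubated 12 min room temperature, polarization read. Free peptide defines full inhibition; unlabelled decapeptide titrated as control.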
BRCT PPI green = qHTS Assay for Inhibitors of BRCT-Phosphoprotein Interaction (Green Fluorophore). Breast cancer type 1 susceptibility protein (Homo sapiens), P38398. BRCA1 BRCT-phosphopeptide binding, green fluorescence polarization. Potency, µM (titrated, usually from 76.9 µM), actives largely listed as inhibitors. actives 0.05% (n = 75,000)
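Compounds were incubated for 12 min at room temperature with a complex of 100 nM fluorescein-tagged pBACH1 decapeptide and 250 nM His-tagged BRCT protein. Buffer was phosphate pH 7.3 with EDTA, DTT and Tween 20. Disruption of binding lowers the polarization signal.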
Hsp90 Hop PPI = qHTS Assay for Disrupters of an Hsp90 Co-Chaperone Interaction; Hsp90 C-terminal peptide / TPR2A (Hop) interaction, human; AlphaScreen TPR2A-His6 binding biotin-Hsp90 C-terminal peptide; Potency, µM (series often up to 57 µM); actives 0.44% (n = 71,000); AID 595, 2007; active means well fitted curve in either direction with a large enough effect; inconclusive means small, poorly fitted or top-dose-only effect, or another doubt
Each line names hits and unclear results; the compound was inactive in the other large screens; ! = not active in a repeat. Most compounds without a hit are left out; they make up all but 2.3% or so of the library. Unless noted, the call rests on the fitted dose curve; in most records, active means well fitted curve in the direction sought with a large enough effect; inconclusive means small, poorly fitted or top-dose-only effect, or another doubt; inactive means no such curve, though single readings can be large; an effect the other way counts as inactive or inconclusive.

O=C(CCc1ccccc1)Nc1cc(Cl)ccc1O	none
O=c1c(-c2ccc(F)cc2)nc2cnc(N3CCNCC3)nc2n1C1CC1	none
CCC(=O)Nc1cccc(NC(=O)c2cc3ccccc3o2)c1	none
CCCNC(=O)OC[C@H]1O[C@@H](CCO/N=C2/C[C@@H](O)[C@@H](O)[C@@H]3[C@@H]4C(=O)N(CC)C(=O)[C@H]4CC[C@@H]23)C=C[C@@H]1Oc1ccc(OC)cc1	none (no result: YjeE inh, DNA Pol III inh, Tau filament bind, Hsp90 Hop PPI)
COc1ccc(NC2c3ccccc3C(=O)N2Cc2ccco2)cc1OC (stereo not drawn)	none
N#C/C(=C\c1ccc(O)c(O)c1)C(=O)NCCCNC(=O)/C(C#N)=C/c1ccc(O)c(O)c1	DNA Pol III inh 2.51µM, Hsp90 Hop PPI 2µM
O=C(O)c1cc(O)c2c(c1)[C@H]([C@H]1c3cc(C(=O)O)cc(O)c3C(=O)c3c(O[C@@H]4OC(CO)C(O)C(O)C4O)cccc31)c1cccc(O[C@@H]3OC(CO)C(O)C(O)C3O)c1C2=O (stereo partly drawn)	BRCT PPI red 6.31µM (no result: YjeE inh, DNA Pol III inh, Tau filament bind, Hsp90 Hop PPI)
COc1ccc(OC)c(NC2c3ccccc3C(=O)N2Cc2ccc3c(c2)OCO3)c1 (stereo not drawn)	Tau filament bind 20µM
CCOC(=O)SC1=N/C(=C\c2ccc(N(C)C)cc2)C(=O)S1	Tau filament bind 3.16µM
Cc1ccc2nsnc2c1S(=O)(=O)N1CCN(CCc2ccccc2)CC1	Tau filament bind 25µM
Cc1ccc(CNC(=O)C2CNc3cc(C)ccc3O2)cc1 (stereo not drawn)	none
CC1=C(/C=C/C(C)=C/C=C/C(C)=C/C(=O)Nc2ccc(O)cc2)C(C)(C)CCC1	Tau filament bind 3.2µM
O=C(CNCC1CCCO1)Nc1ccc(N2CCCCCC2)cc1 (stereo not drawn)	Tau filament bind 31.6µM
CCC(=O)Nc1cc(OC)c(NC(=O)c2ccccc2)cc1OC	Tau filament bind 13µM
O=C(Nc1ccc(N2CCCC2)c(Cl)c1)c1ccco1	Tau filament bind 4µM
Brc1ccc2c(c1)c1nc3ccccc3nc1n2CCN1CCOCC1	Tau filament bind 16µM
COC(=O)[C@H]1C[C@H]2CC[C@H](O)C[C@H]2N1Cc1c(F)cccc1Cl	none (no result: YjeE inh, DNA Pol III inh, Tau filament bind, Hsp90 Hop PPI)
COC(=O)c1cc2nc(-c3ccc(OC)cc3)cc(C(F)(F)F)n2n1	none
N#CCCn1c(=O)c(-c2ccc(Cl)cc2)nc2cnc(N3CCOCC3)nc21	none
CCc1cccc2c1NC(=O)[C@]21[C@@H]2C(=O)N(Cc3ccccc3)C(=O)[C@@H]2[C@@H]2CCCN21	Tau filament bind 25µM
c1ccc2cc(C3=NCCN3)ncc2c1	Tau filament bind inconclusive, Hsp90 Hop PPI inconclusive
COc1cc(Sc2ccc(C)cc2)c(OC)cc1N	Tau filament bind 25µM, Hsp90 Hop PPI inconclusive
Cc1ccc(-c2cc(C(=O)NC3=NCCS3)c3cc(Br)ccc3n2)o1	Tau filament bind 13µM
Cc1cc(Nc2ccc(O)cc2)ccc1N	YjeE inh 100µM, Tau filament bind 2µM, Hsp90 Hop PPI inconclusive
O=C(O)CCC(=O)Nc1ccc(N2CCCCCC2)cc1	none
O=C1C(C2=C(O)c3ccccc3C2=O)=Nc2ccccc21	Tau filament bind 6.31µM, Hsp90 Hop PPI inconclusive
CCN1C(=O)/C(=C2\C=Cc3ccccc3N2CC)OC1=S	Tau filament bind 1µM
Cc1ccccc1Cn1nc(C)c(NC(=O)c2cc3nc(-c4ccco4)cc(C(F)(F)F)n3n2)c1C	Tau filament bind 7.9µM
CCn1c(=N)c(C(=O)NCc2cccnc2)cc2c(=O)n3cccc(C)c3nc21	none
CN(C)c1ccc(-c2ccc3ncnc(-n4ccnc4)c3c2)cc1	Tau filament bind 3.16µM
COc1ccc(-c2cc3nc(-c4ccccc4)cc(N4CCC5(CC4)OCCO5)n3n2)cc1	Hsp90 Hop PPI 16µM
O=C(N/N=C/c1ccccc1O)c1cc(-c2ccccc2)n[nH]1	none (no result: YjeE inh, DNA Pol III inh, Tau filament bind, Hsp90 Hop PPI)
O=c1c(-c2cc(F)cc(F)c2)nc2cnc(N3CCNCC3)nc2n1-c1ccccc1	Tau filament bind 4µM
COC(=O)c1ccccc1NC(=O)CSc1nnnn1-c1ccc(C)cc1C	Tau filament bind 10µM
O=C(Nc1ccc(Nc2ccccc2)cc1)c1ccco1	Tau filament bind 20µM
COc1cc(NC(=O)c2ccc(C)cc2)c(OC)cc1NC(=O)CN1CCOCC1	none
COc1cccc(Cn2c(=O)c(-c3ccccc3)nc3cnc(N(C)C)nc32)c1	Hsp90 Hop PPI 10µM
Cc1ccc2c(c1)C1C=CCC1C(C(=O)O)N2 (stereo not drawn)	DNA Pol III inh inconclusive, Tau filament bind inconclusive, BRCT PPI red inconclusive, Hsp90 Hop PPI inconclusive
Cc1nc2cnc(N(C)C)nc2n(-c2ccccc2)c1=O	none
CCc1ccc(S(=O)(=O)Nc2ccc(O)c(C(=O)O)c2)cc1	none (no result: YjeE inh, DNA Pol III inh, Tau filament bind, Hsp90 Hop PPI)
Cc1cc(-c2csc(NC(=O)c3cc4ccccc4o3)n2)c(C)n1C	Tau filament bind 10µM
N#CCCn1c(=O)c(-c2ccc(Cl)cc2)nc2cnc(N3CCNCC3)nc21	Tau filament bind 4µM
CN1CC[C@@]2(CCCN(C(=O)c3cccn3C)C2)C1	none
O=C(O)CCc1c2ccc(=O)c(O)c-2oc2c(O)c(O)ccc12	DNA Pol III inh 0.079µM, Tau filament bind 3.2µM, BRCT PPI red inconclusive, BRCT PPI green inconclusive, Hsp90 Hop PPI inconclusive
O=C(NC1CCCCC1)c1cc2nc(-c3ccco3)cc(C(F)(F)F)n2n1	none
Cc1cc(C)c(S(=O)(=O)Nc2ccc(O)cc2)c(C)c1	none
O=C1C2C3C=CC(C3=C3CCCCC3)C2C(=O)N1Cc1ccccc1 (stereo not drawn)	none
CCOC(=O)c1c(C)n(OCc2ccccc2)c2ccc3c(no[n+]3[O-])c12	none
CC(=O)OC[C@@H]1O[C@H](C/C=N\O[C@@H](C)CN2CCCCc3nc(C)c(C)cc32)C=C[C@@H]1OC(C)=O	none (no result: YjeE inh, DNA Pol III inh, Tau filament bind, Hsp90 Hop PPI)
CC(=O)OC1C=C[C@]2(C)C(CC(OC(C)=O)[C@@]3(C)C4=CC(=O)OC(c5ccoc5)[C@]4(C)CCC23)C1(C)C (stereo partly drawn)	none (no result: YjeE inh, DNA Pol III inh, Tau filament bind, Hsp90 Hop PPI)
Cc1c(Cl)ccc2c1NC(=O)[C@]21[C@@H]2C(=O)N(Cc3ccccc3)C(=O)[C@@H]2[C@@H]2CCCN21	Tau filament bind 25µM
Cc1cccc(OCCCCc2c(C)n[nH]c2C)c1C	Tau filament bind 15.8µM
O=C1c2ccccc2C(O)N1Cc1ccc2c(c1)OCO2 (stereo not drawn)	none
